Experimental data from PubChem BioAssay AID1159580 (chemical genetic matrix, 2015).
In all, about 5,500 compounds went through this assay and about 2,000 (36%) were called active. Another 18% or so got no clear call; they are omitted. Cut-off read from the data, not from the text of the source: active = normalized growth mostly below about 0.91 (no sharp cut-off); inconclusive = no clear call, values can overlap the other calls; inactive = mostly above about 0.92. This is one part of the list.

Assay: chemical genetic growth profiling, strain panel (AID 1159580);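 note: tested at 20 µM; growth read once vehicle control cultures reached saturation at 30 °C; 1 = growth at the plate median or of vehicle wells; lower values mean less growth of the strain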
Conditions: S. cerevisiae deletion strains, growth OD

Measured: normalized growth

COC(=O)c1ccc(Oc2c(C(F)(F)F)oc3cc(O)ccc3c2=O)cc1
inactive: locus YAR019C, strain CDC15, stronger effect = lower value 0.976 | locus YBL105C, strain PKC1, stronger effect = lower value 0.976 | locus YBR135W, strain CKS1, stronger effect = lower value 0.975 | locus YBR136W, strain MEC1, stronger effect = lower value 0.974 | locus YBR160W, strain CDC28, stronger effect = lower value 0.986 | locus YDL017W, strain CDC7, stronger effect = lower value 0.977 | locus YDL028C, strain MPS1, stronger effect = lower value 0.979 | locus YDL101C, strain DUN1, stronger effect = lower value 0.982 | locus YDL108W, strain KIN28, stronger effect = lower value 0.976 | locus YDL132W, strain cdc53, stronger effect = lower value 0.961 | locus YDL214C, strain PRR2, stronger effect = lower value 0.949 | locus YDR052C, strain DBF4, stronger effect = lower value 0.984 | locus YDR054C, strain cdc34, stronger effect = lower value 0.959 | locus YDR226W, strain ADK1, stronger effect = lower value 0.964 | locus YDR477W, strain SNF1, stronger effect = lower value 0.948 | locus YER123W, strain YCK3, stronger effect = lower value 0.924 | locus YER133W, strain GLC7, stronger effect = lower value 0.929 | locus YFL009W, strain cdc4, stronger effect = lower value 0.969 | locus YFL029C, strain CAK1, stronger effect = lower value 0.976 | locus YFR003C, strain YPI1, stronger effect = lower value 0.974 | locus YFR019W, strain FAB1, stronger effect = lower value 0.938 | locus YFR028C, strain CDC14, stronger effect = lower value 0.965 | locus YGR040W, strain KSS1, stronger effect = lower value 0.941 | locus YGR052W, strain FMP48, stronger effect = lower value 0.962 | locus YGR092W, strain DBF2, stronger effect = lower value 0.948 | locus YHR030C, strain SLT2, stronger effect = lower value 0.902 | locus YHR079C, strain IRE1, stronger effect = lower value 0.926 | locus YHR082C, strain KSP1, stronger effect = lower value 1.01 | locus YHR205W, strain SCH9, stronger effect = lower value 0.949 | locus YIL147C, strain SLN1, stronger effect = lower value 0.978 | locus YJL095W, strain BCK1, stronger effect = lower value 0.904 | locus YJL128C, strain PBS2, stronger effect = lower value 0.941 | locus YJL157C, strain FAR1, stronger effect = lower value 0.936 | locus YJR016C, strain ILV3, stronger effect = lower value 0.974 | locus YJR066W, strain TOR1 (second series), stronger effect = lower value 0.93 | locus YJR066W, strain TOR1, stronger effect = lower value 1.01 | locus YKL048C, strain ELM1, stronger effect = lower value 0.968 | locus YKL067W, strain YNK1, stronger effect = lower value 0.956 | locus YKL101W, strain HSL1, stronger effect = lower value 0.945 | locus YKL193C, strain SDS22, stronger effect = lower value 0.967 | locus YKL203C, strain TOR2, stronger effect = lower value 1.01 | locus YLR113W, strain HOG1, stronger effect = lower value 0.869 | locus YLR133W, strain CKI1, stronger effect = lower value 0.95 | locus YLR403W, strain SFP1, stronger effect = lower value 0.938 | locus YML070W, strain DAK1, stronger effect = lower value 0.934 | locus YMR001C, strain CDC5, stronger effect = lower value 0.972 | locus YMR205C, strain PFK2 (second series), stronger effect = lower value 0.969 | locus YMR277W, strain FCP1, stronger effect = lower value 0.978 | locus YNL006W, strain LST8, stronger effect = lower value 0.972 | locus YNL020C, strain ARK1, stronger effect = lower value 0.949 | locus YNL161W, strain CBK1, stronger effect = lower value 0.962 | locus YNL183C, strain NPR1, stronger effect = lower value 1.02 | locus YNL207W, strain RIO2, stronger effect = lower value 0.969 | locus YNL222W, strain SSU72, stronger effect = lower value 0.979 | locus YNL307C, strain MCK1 (second series), stronger effect = lower value 0.95 | locus YOL078W, strain AVO1, stronger effect = lower value 0.97 | locus YOL136C, strain PFK27, stronger effect = lower value 0.933 | locus YOR061W, strain CKA2, stronger effect = lower value 0.968 | locus YOR119C, strain RIO1, stronger effect = lower value 1.02 | locus YOR231W, strain MKK1, stronger effect = lower value 0.967 | locus YOR329C, strain SCD5, stronger effect = lower value 0.975 | locus YPL031C, strain PHO85, stronger effect = lower value 0.94 | locus YPL153C, strain RAD53, stronger effect = lower value 0.935 | locus YPL204W, strain HRR25, stronger effect = lower value 0.95 | locus YPL209C, strain IPL1, stronger effect = lower value 0.971 | locus YPL256C, strain CLN2, stronger effect = lower value 0.9 | locus YPR025C, strain CCL1, stronger effect = lower value 0.98 | locus YPR106W, strain ISR1, stronger effect = lower value 0.979 | locus YPR111W, strain DBF20, stronger effect = lower value 0.979 | strain NNK1, stronger effect = lower value 0.973 | strain TSCII, stronger effect = lower value 0.96
